NALP1 yeast inh: inhibitors of NALP1 inflammasome in yeast | S. cerevisiae NALP1/ASC/caspase-1 growth, X-gal OD620, 72 h | inhibition, % at 10 µM | actives 0.61% (n = 280,000) | AID 2071; in the data active = inhibition mostly above about 24%, no sharp cut-off; inactive = mostly below about 32%
tim23-1 inh: growth inhibitors of tim23-1 mutant yeast; inhibition, % at 20 µM; S. cerevisiae tim23-1 growth, BacTiter-Glo luminescence, 24 h; actives 1.3% (n = 330,000); AID 463212;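 active = growth inhibition of the mutant yeast at or above 50%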;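 also: temperature-sensitive mutant grown at 25 °C; plate controls were DMSO-treated mutant yeast for no effect and medium wells lacking yeast for full effect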
SKKanGAS inh: SKKanGAS growth inhibition. S. pyogenes SKKanGAS, kanamycin growth, BacTiter-Glo, 6 h. inhibition, % at 7.5 µM. actives 1.3% (n = 300,000);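 active = mean replicate score, as percent of positive control median, at least 50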;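 also: strain carries kanamycin resistance gene driven by streptokinase promoter and grows in 40 µg/ml kanamycin; loss of luminescence reflects streptokinase promoter inhibition or plain growth inhibition; 0% = median of DMSO wells and 100% = positive control at its reference dose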
PfHsp90 yeast 2: reduces growth (ATP signal) of yeast expressing P. falciparum Hsp90. actives 0.32% (n = 310,000). S. cerevisiae expressing PfHsp90, BacTiter-Glo ATP, 48 h; yeast lacking PDR1 and PDR3 efflux regulators. inhibition, % at 9.4 µM;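 active = every replicate shows inhibition above about 80%, whatever the replicate mean, limit read from the data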;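 also: 0% = DMSO neutral controls and 100% = 20 µM radicicol positive controls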
TIM10 inh: inhibits growth of TIM10 yeast strain; S. cerevisiae TIM10 strain growth, BacTiter-Glo luminescence, 24 h; inhibition, % at 10 µM; actives 1.4% (n = 330,000); AID 463195;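 active = inhibition of 40% or more at the single tested concentration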;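 also: wild-type TIM10 isogenic control strain grown at permissive 25 °C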
tim10-1 inh: growth inhibitors of tim10-1 mutant yeast; actives 2.2% (n = 330,000); inhibition, % at 20 µM; AID 463190; S. cerevisiae tim10-1 ts strain growth, BacTiter-Glo, 24 h;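 active = inhibition of at least 40%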;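 also: mutant grown at 25 °C; 0% = DMSO wells with yeast and 100% = wells holding no yeast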
tim10-1 conf: confirmation of tim10-1 mutant yeast growth inhibitors | shares compounds with tim10-1 inh | S. cerevisiae tim10-1 ts strain growth, BacTiter-Glo, 24 h | inhibition, % at 20 µM | actives 56% (n = 7,400);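 active = inhibition of yeast growth at or above a set limit in either of two repeat tests at 20 µM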;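 also: tim10-1 mutant grown at permissive 25 °C to find synthetic lethal compounds; 0% = DMSO yeast wells and 100% = medium wells without yeast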
tim10 confirm: TIM10 yeast growth inhibition, confirmed; inhibition, % at 10 µM; shares compounds with TIM10 inh; actives 63% (n = 4,600); AID 463215; S. cerevisiae tim10 strain growth, BacTiter-Glo luminescence, 24 h;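 active = inhibition of yeast growth at or above a set limit in either of two replicates at 10 µM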;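 also: this counterscreen used the strain with wild-type TIM10; 0% = yeast with DMSO and 100% = medium wells lacking yeast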
tim23-1 conf: tim23-1 yeast growth inhibition, confirmed | S. cerevisiae tim23-1 growth, BacTiter-Glo luminescence, 24 h | inhibition, % at 20 µM | actives 83% (n = 4,400) | shares compounds with tim23-1 inh;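 active = inhibition above about 39% in either of two replicate wells at 20 µM, limit read from the data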;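 also: temperature-sensitive tim23-1 mutant grown at 25 °C; 0% = DMSO wells with yeast and 100% = medium wells without yeast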
* hit, by the source's call; nt = no result shown. This is a sample that favours compounds with a hit; in the whole collection about 4.8% have one here.

SMILES | NALP1 yeast inh | tim23-1 inh | SKKanGAS inh | PfHsp90 yeast 2 | TIM10 inh | tim10-1 inh | tim10-1 conf | tim10 confirm | tim23-1 conf
COc1ccccc1NC(=O)c1ccc(NC(=O)CNC(=O)c2ccc(OC)c(OC)c2)cc1 | 5 | 12 | 1 | -12 | -15 | -5 | nt | nt | nt
CCC1CCCCN1CCCNC(=O)CN1C(=O)COc2ccc(S(=O)(=O)N3CCC(C)CC3)cc21 (stereo not given) | 1 | 8 | -2 | -2 | 1 | 18 | nt | nt | nt
Cc1ccc(NC(=O)CC2NCCNC2=O)cc1 (stereo not given) | 7 | -4 | -1 | 12 | 8 | 4 | nt | nt | nt
CCn1c(=O)c(C(=O)NCc2ccccc2Cl)c(O)c2ccccc21 | 20 | 35 | 39 | 33 | 3 | -10 | nt | nt | nt
COc1cc(/C=N/N=C2\CC3CCC2(C)C3(C)C)ccc1O (stereo not given) | nt | 20 | 0 | -23 | 4 | 33 | nt | nt | nt
Cc1cc(=O)[nH]c2ccc(S(=O)(=O)Nc3ccc(O)cc3)cc12 | 12 | -2 | 5 | 14 | -3 | -12 | nt | nt | nt
O=[N+]([O-])c1ccc(O)c(C=Nc2ccc3c(c2)OCCO3)c1 | 21 | 39 | -11 | 31 | 18 | 4 | nt | nt | nt
O=C(N/N=C/c1cc(Cl)ccc1O)C(=O)Nc1ccccc1OC(F)(F)C(F)F | 8 | nt | nt | -4 | nt | nt | nt | nt | nt
O=C(O)CCc1ccc(-c2ccc(Cl)cc2)n1NC(=O)c1ccc(O)cc1 | 11 | 5 | -2 | -15 | 5 | 2 | nt | nt | nt
N/C(=N\OC(=O)Nc1ccccc1)c1ncc([N+](=O)[O-])s1 | nt | 77* | 13 | 12 | 57* | 51* | 48* | 60* | 19
Cc1ccc(C)c(OCCC(=O)OCC(=O)NC2CC2)c1 | nt | 3 | -1 | 13 | -6 | -10 | nt | nt | nt
O=C(CS(=O)c1ccc(C(F)(F)F)cc1[N+](=O)[O-])Oc1ccc(Cl)cc1 (stereo not given) | -4 | 70* | -5 | -7 | 55* | 47* | 47* | 36* | 67*
O=C(Nc1ccccc1)c1ccc(OC(=O)c2ccccc2)cc1 | 10 | 20 | 7 | 0 | -4 | 16 | nt | nt | nt
CCCCCc1ccc(CC(=O)Nn2c(C)nc3ccccc3c2=O)cc1 | -27 | 52* | 5 | -7 | 7 | 60* | 48* | nt | 69*
COc1ccc(C(=O)/C=C/Sc2nc3ccccc3o2)cc1 | 21 | 75* | 12 | 4 | 38 | 50* | 38* | nt | 66*
COC(=O)c1ccc(NS(=O)(=O)c2cc(-c3cc(C)no3)ccc2OC)cc1 | 23 | 17 | -6 | -36 | 16 | 18 | nt | nt | nt
O=C(Nc1ccc(-c2csc(Nc3ccc(Cl)cc3)n2)cc1)c1cccc(C(F)(F)F)c1 | nt | 13 | 5 | nt | -11 | -8 | nt | nt | nt
O=C(Nc1ccc(F)cc1)C1C(c2ccccc2)C1(Cl)Cl (stereo not given) | 32 | 59* | 1 | -35 | 41* | 48* | 39* | -10 | 40*
CCOc1ccc2nc(NC(=O)Nc3ccccc3)sc2c1 | -7 | -2 | -17 | -11 | 6 | 10 | nt | nt | nt
COc1ccccc1C(=O)O/N=C(\N)c1ccccc1Cl | 31 | 52* | -4 | 8 | 35 | 41* | 40* | nt | 32
Cc1ccc(C(=O)c2coc3c2C(=O)C(=O)c2ccccc2-3)cc1 | 2 | 85* | 9 | 141* | 97* | 93* | 94* | 96* | 95*
C#C[C@]1(O)CC[C@H]2[C@@H]3CCc4cc(O)ccc4[C@H]3CC[C@@]21C | 49* | 52* | -7 | -29 | 27 | 50* | 34* | nt | 49*
COc1ccc(Nc2nc(-c3ccccc3O)nc3ccccc23)cc1 | 7 | 51* | 22 | -35 | 33 | 46* | 36* | nt | 59*
O=C(NC(Nc1nc2ccc([N+](=O)[O-])cc2s1)(C(F)(F)F)C(F)(F)F)c1ccccc1Cl | 105* | 71* | 23 | 7 | 66* | 78* | 76* | 68* | 86*

Screening results from PubChem BioAssay.
